Compound activity deposited in PubChem by National Center for Advancing Translational Sciences (NCATS).
In the library only some 2.9% were active in any assay of this set; here they are far more common.
mIDH1 inhibitor – inhibitors of human mutant IDH1 R132H; Potency, µM (series often up to 76.6 µM), inactives show at the highest dose activity change, negative = inhibition, usual class: inhibitors; AID 602179; O75874; IDH1-R132H enzyme, NADPH consumption, diaphorase/resazurin fluorescence; 390,000 tested, 0.093% active; also: potency is read from the fitted curve at half-maximal effect; % is scaled to controls: 0 for no effect and ±100 for the full control effect; nearly all actives have a fitted effect of over 65% in size
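IDH1-R132H (0.5 ug/mL) preincubated 30 min with compound, then NADPH (0.016 mM) and alpha-KG (2 mM) added; 80 min at RT, pH 7.5. Remaining NADPH coupled via diaphorase/resazurin to fluorescence (540/590 nm); concentration-response curves normalized to no-enzyme control.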
a7 integrin act – integrin-mediated muscular dystrophy alleviation activation; Potency, µM (highest dose often 38.3 µM), for inactives: at the top dose activation, actives largely listed as activators; alpha7betagal myoblasts, beta-gal FDG fluorescence, 48 h; AID 624291; 350,000 tested, 0.064% active;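 also: potency is read from the fitted curve at half-maximal effect; 100% = response of the positive control SU9516; nearly all actives have a fitted effect of over 60% in size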
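alpha7betagal+/- myoblasts (passage 13, 250/well) treated 48 h at 37C with compounds at 1:260 dilution of DMSO stock. Lysed, then beta-galactosidase activity read as FDG fluorescence (ex 480/em 540) after 30 min, with pre-read for autofluorescence.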
B2AR arrestin – recruits beta-arrestin to the human beta2-adrenergic receptor; P07550; beta-arrestin recruitment to beta2AR, cell-based reporter; Potency, µM (titrated, usually from 46.1 µM), inactives show top-dose activation, actives largely listed as activators; 330,000 tested, 0.02% active;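 also: potency is read from the fitted curve at half-maximal effect; 0% = DMSO controls and full agonism = EC100 isoproterenol or metaproterenol; nearly all actives have a fitted effect of over 65% in size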
DRD3 antagonist – blocks the human D3 dopamine receptor. P35462. D3R cells, DiscoveRx beta-arrestin luminescence, antagonist mode; stronger effect = lower value. max response, negative = inhibition, %. 360,000 tested, 2.5% active; in the data active = max response below about -50%; inconclusive = no clear call, values can overlap the other calls; also: % is scaled to controls: 0 for no effect and ±100 for the full control effect
Target sequence (P35462 whole entry, looked up): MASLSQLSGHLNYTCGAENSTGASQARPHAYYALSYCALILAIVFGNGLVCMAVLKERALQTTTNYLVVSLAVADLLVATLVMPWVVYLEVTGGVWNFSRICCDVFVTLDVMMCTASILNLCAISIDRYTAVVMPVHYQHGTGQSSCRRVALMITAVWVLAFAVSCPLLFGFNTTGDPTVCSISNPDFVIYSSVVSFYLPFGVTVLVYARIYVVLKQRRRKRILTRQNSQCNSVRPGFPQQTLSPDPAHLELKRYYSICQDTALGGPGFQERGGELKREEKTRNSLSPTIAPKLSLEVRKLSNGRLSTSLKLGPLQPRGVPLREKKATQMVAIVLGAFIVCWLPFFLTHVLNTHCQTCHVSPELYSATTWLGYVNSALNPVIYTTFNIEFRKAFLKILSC
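Cells expressing the human receptor were seeded at 1500 cells/well, incubated overnight at 37 degrees C in 5% CO2, then exposed to library compounds with dopamine controls for 90 minutes at 37 degrees C before luminescent detection.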
D3 ag – agonists of human D3 dopamine receptor; D3R DiscoveRx beta-arrestin cells, luminescence, 90 min; max activation, %; 410,000 tested, 0.58% active; in the data active = max activation above about 30%; also: 0% is about no effect
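Agonist mode: compounds and dopamine controls were applied to plated cells for 90 min at 37 degrees C after an overnight attachment at 1500 cells/well. Luminescent read-out followed 30 - 60 minutes at room temperature with DiscoveRx detection reagent.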
* hit, by the source's call; ? = inconclusive; · = no result shown; [ ] = another dose, or the depositor's remark. Unless noted, calls follow the shape of the dose curve; as a rule, active = well fitted curve in the direction sought with a large enough effect; inconclusive = small, poorly fitted or top-dose-only effect, or another doubt; inactive = no such curve, though single readings can be large; an effect the other way counts as inactive or inconclusive.

SMILES	mIDH1 inhibitor	a7 integrin act	B2AR arrestin	DRD3 antagonist	D3 ag
O=C(N/N=C/c1cc2c(cc1Br)OCO2)c1cc2ccccc2o1	-5%	-32%	1%	-107*	-29
Cc1cccc(N=Nc2ccc(O)c3ncccc23)c1	4%	-3%	0%	-101*	-2
CCC(=O)NC(c1ccc([N+](=O)[O-])cc1)c1c(O)ccc2ccccc12 (configuration not stated)	0%	-14%	2%	-28	-7
CC(C)(C)c1ccc(C(=O)OCCN2CCCCC2)cc1	1%	4%	1%	-20	-6
N#Cc1c(NC(=O)CN2C(=O)c3ccccc3C2=O)oc(-c2ccccc2)c1-c1ccccc1	0%	17%	·	?	-17
CC(C)c1ccc(Nc2cc(C(=O)NC3CCCCC3)c3ccccc3n2)cc1	-3%	·	·	·	2
CCCCCn1c(=O)[nH]c2cc(C(=O)NCCN3CCC(C)CC3)ccc2c1=O	-4%	8%	0%	6	-28
O=C(c1ccccc1)c1coc2c1C(=O)c1ccccc1C2=O	-6%	-47%	0%	-13	-7
CCOC(=O)C1(C)/C(=N/Nc2ccccc2)C(=O)C(=O)N1c1ccccc1 (configuration not stated)	11%	19%	0%	-58*	-10
COc1ccc(CCNC(=O)CCc2c(C)nc3c4c(C)cc(C)nc4nn3c2C)cc1OC	-3%	·	·	·	-5
c1coc(-c2nnc3sc(Cc4cccs4)nn23)c1	18%	21%	0%	-4	8
CN1CCc2cc(O)c(O)cc2C(c2ccccc2)C1 (configuration not stated)	1%	·	0%	1	108*
Cc1sc2ncnc(N3CCC(C(=O)Nc4cc(Cl)ccc4Cl)CC3)c2c1C	7%	-4%	0%	32	42*
CC(=O)Nc1ccc(C2=NNC(=Nc3ccc(S(=O)(=O)N4CCOCC4)cc3)SC2)cc1	13µM*	-17%	0%	2	7
CC(=O)c1c(C)oc2ccc(N(C(=O)Oc3ccccc3)S(=O)(=O)c3ccccc3)cc12	-17%	·	·	·	-10
CCOC(=O)CN(C(=O)CSc1nnc2c(n1)[nH]c1ccccc12)c1ccccc1	5%	-19%	0%	-73*	1
O=C(O)c1cccc(Nc2c([N+](=O)[O-])c(=O)oc3ccccc23)c1	-6%	-7%	-1%	-7	-8
COc1cc2c(cc1OC)CN(CC(O)c1ccccc1)CC2 (configuration not stated)	14%	-18%	0%	-22	-8
CC1CCc2c(sc(NC(=O)c3ccccc3)c2C(=O)Nc2ccccc2)C1 (configuration not stated)	-12%	·	·	·	10
COc1cc(OC)c2ccc(=O)oc2c1C(CCN1CCN(c2ccccc2)CC1)c1ccc(N(C)C)cc1 (configuration not stated)	-8%	-30%	0%	-115*	-62
NS(=O)(=O)c1ccc(Cc2ncc(C(F)(F)F)cc2Cl)s1	1%	-31%	0%	-3	-7
O=c1n(-c2ccccc2)c(=O)n2n1CCCC2	3%	30%	0%	?	42*
CSc1ccccc1NC(=O)CN(C)CC(=O)NCC(=O)Nc1ccc(F)cc1	5%	0%	0%	-50*	2
CCN=c1scc(-c2cccs2)n1/N=C/c1cc(OC)ccc1O	7%	-5%	0%	8	10
CCCCn1nnc(NC(=S)NC(=O)c2ccc(-c3cccc(Cl)c3Cl)o2)n1	-2%	17%	-1%	-71*	-23
SMILES	mIDH1 inhibitor	a7 integrin act	B2AR arrestin	DRD3 antagonist	D3 ag
O=C(Cn1cc(C(=O)C2CC2)c2ccccc21)Nc1ccc(Br)cc1	-7%	·	·	·	-9
S=C(NCCC1=CCCCC1)Nc1ccc(Cl)cc1	4%	17%	-2%	?	3
CCOc1ccccc1CNC(=O)C1CCN(c2nnc(C)c3c(C)n(-c4ccc(C)cc4)nc23)CC1	-15%	-54%	0%	2	-3
COc1ccc(C(=O)N2CCCC2)cc1	3%	8%	0%	-13	-8
Cc1ccc2nc(C)c(C(=O)N/N=C/c3ccco3)cc2c1	2%	2%	-1%	-9	1
COc1cccc(NC(=O)CSc2nc3ccccc3cc2Cc2ccccc2)c1	-2%	-2%	0%	-52*	1
CCc1nc2c(OCCC3CCCCC3)cccn2c1N(C)C(=O)C(C)C	·	·	·	?	-20
CC(=O)Nc1ccc(NC2=Nc3ccccc3N3C2=Nc2c(c(C)nn2-c2ccccc2)C3c2ccccc2)cc1 (configuration not stated)	-1%	-52%	-2%	7	34*
Fc1ccc(-[n+]2nc(Nc3ccccc3)sc2-c2c3ccccc3cc3ccccc23)cc1	9%[38.3 µM]	-45%	0%	-63*	-19
CC1CC(C)CN(CCCNC(=O)c2ccc3nc(N4CCOCC4)sc3c2)C1 (configuration not stated)	-11%	-42%	0%	-63*	-17
O=C(NN1C(=O)NC2(CCCCC2)C1=O)c1ccc(-c2ccccc2Cl)o1	3%	23%	0%	-52*	-6
O=C(Nc1ccccc1C(=O)O)c1cccc(NC(=O)c2ccc(Br)o2)c1	5%	-7%	0%	10	-5
Cc1ccccc1C(=O)NC(=S)Nc1ccc(S(=O)(=O)N2CCOCC2)cc1	5%	3%	0%	-54*	-13
CCc1c(C)c2cc3c(c(C)c2oc1=O)OCN(CCc1ccccc1F)C3	-3%	·	·	·	-35
COc1ccccc1OCC(=O)N1CCN(c2ccccc2OC)CC1	4%	17%	·	7	-1
CCN1CCN(C(=O)c2ccc3c(c2)N(Cc2ccccc2F)C(=O)c2ccccc2S3(=O)=O)CC1	0%	8%	1%	-61*	-18
CCc1nnc(NC(=O)c2nc(S(=O)(=O)Cc3ccc(C)cc3)ncc2Cl)s1	-1%	-73%	0%	-50*	-19
CNc1ncnc2c1ncn2[C@H]1CN(Cc2cccc3ccccc23)C[C@@H](CO)O1	·	·	·	25	111*
Cc1ccc(-c2onc(C)c2C)cc1S(=O)(=O)Nc1cccc(Cl)c1C	-16%	·	·	·	1
COc1ccc(-c2oc3ncnc(NCCCN4CCOCC4)c3c2-c2ccc(OC)cc2)cc1	-6%	-14%[7.66 µM]	0%	-94*	-5
c1ccc(CCNCC2COc3ccccc3O2)cc1 (configuration not stated)	6%	41%	0%	-85*	-3
COc1cccc(OCc2cc(=O)n3c(-c4ccccc4)csc3n2)c1	-15%	·	·	·	9
Oc1ccc(CNCC2COc3ccccc3O2)cc1 (configuration not stated)	5%	6%	-1%	-73*	3
CCC(C)NCCCOc1c(C)cc(C)cc1Br (configuration not stated)	-8%	-54%	0%	-54*	-4
Cc1ccc(CNC(=O)c2cn(C3CCCCC3)c(=O)c3c2c2ccccc2n3C)o1	-2%	9%	7%	-75*	-2
